Measurements from PubChem BioAssay.
For some assays here: Measured potencies and affinities stand elsewhere. Activity calls are given as the source filed them. Unless noted, no rule for the calls is given here.

Tests used:
[1] = antimalarial activity against Dd2 strain (AID 2302;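 active = growth inhibition above 50% at the single 2 µM test dose, taken to imply half-maximal potency below 2 µM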;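 also: 0% = DMSO untreated growth and 100% = chloroquine plus artemisinin killed control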); settings: P. falciparum Dd2 in RBCs, LDH growth readout, 72 h; at 2 µM; stronger effect = higher value
[2] = HepG2 cytotoxicity, primary screen, cytotoxicity control for P. falciparum antimalarial project, cell-based, ATP luminescence (AID 2303;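 active = inhibition above 50%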;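 also: 0% = DMSO wells and 100% = digitonin-killed cells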); settings: HepG2 viability, 24-48 h, at 10 µM, stronger effect = higher value
[3] = molecular target: L-lactate dehydrogenase (Plasmodium falciparum (isolate CDC / Honduras)) (UniProt Q27743); experiment: PfLDH activity inhibition – cell lysate, 3D7 strain, counter-screen for P. falciparum growth inhibition project (AID 2304);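 also: 0% = vehicle and 100% = reference inhibitor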; settings: P. falciparum 3D7 crude extract, LDH APAD/NBT absorbance; at 2 µM; stronger effect = higher value
Sequence of L-lactate dehydrogenase (Plasmodium falciparum (isolate CDC / Honduras)) (Q27743 whole entry, looked up): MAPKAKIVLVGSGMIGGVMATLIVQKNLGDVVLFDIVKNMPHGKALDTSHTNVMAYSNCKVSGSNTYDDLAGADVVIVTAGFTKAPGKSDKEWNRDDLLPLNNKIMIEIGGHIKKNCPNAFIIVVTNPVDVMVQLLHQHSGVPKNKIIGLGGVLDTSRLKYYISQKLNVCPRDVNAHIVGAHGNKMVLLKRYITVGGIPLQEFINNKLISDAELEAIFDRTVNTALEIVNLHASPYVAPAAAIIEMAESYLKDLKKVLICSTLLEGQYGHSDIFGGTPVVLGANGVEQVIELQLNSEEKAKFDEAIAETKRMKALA

[4] = inhibition of 3D7 malaria parasite growth – strain 3D7 (AID 2306);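 also: 0% = DMSO wells and 100% = chloroquine plus artemisinin control wells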; settings: P. falciparum 3D7 erythrocytic growth, LDH absorbance, 72 h; at 2 µM; stronger effect = higher value
[5] = molecular target: Calcium-dependent protein kinase 1 (Plasmodium falciparum (isolate 3D7)) (UniProt P62344); experiment: PfCDPK1 kinase inhibitors, biochemical, TCAMS library (AID 1159585; cut-off not given, nearly all actives have IC50 up to about 0.98 µM;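 also: inhibitors leave more ATP so luminescence rises with inhibition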); settings: recombinant PfCDPK1, Kinase-Glo ATP depletion luminescence
Sequence of Calcium-dependent protein kinase 1 (Plasmodium falciparum (isolate 3D7)) (P62344 whole entry, looked up): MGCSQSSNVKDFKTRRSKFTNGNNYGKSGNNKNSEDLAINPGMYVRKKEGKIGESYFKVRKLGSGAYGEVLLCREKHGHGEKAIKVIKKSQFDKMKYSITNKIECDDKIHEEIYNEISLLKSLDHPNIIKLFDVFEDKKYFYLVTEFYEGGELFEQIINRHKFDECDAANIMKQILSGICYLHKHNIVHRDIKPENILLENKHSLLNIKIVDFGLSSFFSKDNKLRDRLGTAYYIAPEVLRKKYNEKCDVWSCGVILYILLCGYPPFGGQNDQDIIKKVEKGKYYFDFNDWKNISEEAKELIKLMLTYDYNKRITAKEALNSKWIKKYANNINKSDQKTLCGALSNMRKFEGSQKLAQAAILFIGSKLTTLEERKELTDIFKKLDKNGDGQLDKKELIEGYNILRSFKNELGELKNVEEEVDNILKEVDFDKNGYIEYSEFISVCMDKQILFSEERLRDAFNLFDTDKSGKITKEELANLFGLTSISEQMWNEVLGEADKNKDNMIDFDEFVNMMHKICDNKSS

[6] = molecular target: Plasmodium falciparum protein kinase 6 (PK6, PF3D7_1337100) (UniProt Q8IDW1); experiment: PfPK6 kinase inhibitors, biochemical, TCAMS library (AID 1159586); settings: recombinant PfPK6, Kinase-Glo ATP depletion luminescence
Sequence of Plasmodium falciparum protein kinase 6 (PK6, PF3D7_1337100) (Q8IDW1 1-305): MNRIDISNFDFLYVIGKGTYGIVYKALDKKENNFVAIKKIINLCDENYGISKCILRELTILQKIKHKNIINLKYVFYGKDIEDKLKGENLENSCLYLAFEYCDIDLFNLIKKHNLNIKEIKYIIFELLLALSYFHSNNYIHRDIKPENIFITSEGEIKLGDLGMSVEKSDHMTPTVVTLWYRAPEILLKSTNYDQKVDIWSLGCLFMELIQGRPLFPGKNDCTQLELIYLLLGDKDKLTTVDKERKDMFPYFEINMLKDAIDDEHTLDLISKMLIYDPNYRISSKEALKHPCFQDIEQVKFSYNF

[7] = molecular target: Protein kinase 7 (PK7), Plasmodium falciparum 3D7 (PF3D7_0213400) (UniProt Q7YTF7); experiment: inhibition of Plasmodium PK7 catalytic activity – biochemical, TCAMS antimalarial set, Kinase-Glo luminescence (AID 1159587); settings: recombinant PfPK7, Kinase-Glo ATP depletion luminescence
Sequence of Protein kinase 7 (PK7), Plasmodium falciparum 3D7 (PF3D7_0213400) (Q7YTF7 1-343): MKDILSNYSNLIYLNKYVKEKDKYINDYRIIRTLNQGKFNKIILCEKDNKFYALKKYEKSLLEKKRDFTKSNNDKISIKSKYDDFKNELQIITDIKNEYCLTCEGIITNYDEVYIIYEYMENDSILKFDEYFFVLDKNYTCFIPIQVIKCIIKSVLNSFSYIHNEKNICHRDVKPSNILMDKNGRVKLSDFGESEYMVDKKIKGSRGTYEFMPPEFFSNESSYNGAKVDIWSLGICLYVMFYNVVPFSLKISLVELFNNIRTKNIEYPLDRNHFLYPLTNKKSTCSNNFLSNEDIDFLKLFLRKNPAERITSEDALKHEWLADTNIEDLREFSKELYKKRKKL

[8] = molecular target: Calcium-dependent protein kinase 4 (Plasmodium falciparum (isolate 3D7)) (UniProt Q8IBS5); experiment: PfCDPK4 kinase inhibitors, biochemical, TCAMS library (AID 1159588; cut-off not given, nearly all actives have IC50 up to about 0.91 µM); settings: recombinant PfCDPK4, Kinase-Glo ATP depletion luminescence
Sequence of Calcium-dependent protein kinase 4 (Plasmodium falciparum (isolate 3D7)) (Q8IBS5 whole entry, looked up): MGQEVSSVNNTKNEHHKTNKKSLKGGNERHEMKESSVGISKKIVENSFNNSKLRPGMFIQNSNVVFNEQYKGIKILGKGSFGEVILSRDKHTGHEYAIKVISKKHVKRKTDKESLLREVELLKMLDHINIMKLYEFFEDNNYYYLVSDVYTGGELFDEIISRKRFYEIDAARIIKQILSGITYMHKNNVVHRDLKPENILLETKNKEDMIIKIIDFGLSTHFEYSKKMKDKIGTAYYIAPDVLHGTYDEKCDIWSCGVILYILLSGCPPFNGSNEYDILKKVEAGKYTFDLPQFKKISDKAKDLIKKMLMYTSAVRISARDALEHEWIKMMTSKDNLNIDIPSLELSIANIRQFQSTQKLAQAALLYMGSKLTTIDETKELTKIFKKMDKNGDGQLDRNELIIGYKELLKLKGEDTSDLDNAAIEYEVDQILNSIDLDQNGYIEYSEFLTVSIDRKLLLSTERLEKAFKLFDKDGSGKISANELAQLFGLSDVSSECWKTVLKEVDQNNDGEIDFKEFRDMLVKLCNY

Row | SMILES | growth inhibition [1] | inhibition [2] | inhibition [3] | growth inhibition [4] | outcome [5] | outcome [6] | outcome [7] | outcome [8]
1 | CCc1ccc(CN2CCC(C(=O)Nc3ccc(-c4nc5ccccc5[nH]4)cc3)CC2)o1 | 94% (active) | 29% (inactive) | -4% (inactive) | 99% (active) | inactive | inactive | inactive | inactive
2 | Fc1cccc(COc2ccc(Nc3ncnc4sc(C#C[C@H]5CC[C@H](CN6CCOCC6)N5)cc34)cc2Cl)c1 | 23% (inactive) | 16% (inactive) | -10% (inactive) | 92% (active) | inactive | inactive | inactive | inactive
3 | CC(C)CN(C)Cc1ccc(-c2ccc(-c3nc4ccccc4[nH]3)s2)cc1 | 76% (active) | 8% (inactive) | 2% (inactive) | 97% (active) | inactive | inactive | inactive | inactive
4 | COc1cc(OC)c(NC(=O)COc2ccc(C)cc2)cc1Cl | 90% (active) | -7% (inactive) | 3% (inactive) | 86% (active) | inactive | inactive | inactive | inactive
5 | CNC(=O)c1cc(NCCCNCc2ccc(Cl)c(C(F)(F)F)c2)nc2ccccc12 | 7% (inactive) | 25% (inactive) | -1% (inactive) | 91% (active) | inactive | inactive | inactive | inactive
6 | Cc1sc2ncnc(Sc3nnc(N)s3)c2c1C | 100% (active) | 9% (inactive) | -1% (inactive) | 101% (active) | inactive | inactive | inactive | inactive
7 | CS(=O)(=O)c1cccc(-c2ccc3oc(C(N)=O)c(NC(=O)c4cccs4)c3c2)c1 | 77% (active) | 11% (inactive) | -8% (inactive) | 86% (active) | inactive | inactive | inactive | inactive
8 | Cc1nc(NC2=NCN(CCCN3CCOCC3)CN2)nc2c(C)cccc12 | 62% (active) | 17% (inactive) | 4% (inactive) | 89% (active) | inactive | inactive | inactive | inactive
9 | c1ccc(CN2CCC(Nc3ccc(-c4cn[nH]c4-c4ccccn4)nc3)CC2)cc1 | 23% (inactive) | 1% (inactive) | -5% (inactive) | 97% (active) | inactive | inactive | inactive | inactive
10 | Cc1ccc(Nc2nc(C)cc(N3CCN(CCc4ccccc4)CC3)n2)cc1 | 6% (inactive) | 6% (inactive) | -9% (inactive) | 93% (active) | inactive | inactive | inactive | inactive
11 | CC(=O)Nc1nc(C(=O)Nc2ccc(-c3cccc(-c4nc5c(C)cccc5[nH]4)c3)cc2)cs1 | 73% (active) | 100% (active) | -4% (inactive) | 101% (active) | inactive | inactive | inactive | inactive
12 | CN(C)CCOc1cc(O)c2c(c1)OC(C)(C)C=C2c1cccs1 | 10% (inactive) | 29% (inactive) | -2% (inactive) | 99% (active) | inactive | inactive | inactive | inactive
13 | CCCCCCC(C)c1cc(OCCN(CC)CC)c2c(c1)OC(C)(C)C=C2c1ccncc1 (stereo not given) | 71% (active) | 14% (inactive) | -1% (inactive) | 90% (active) | inactive | inactive | inactive | inactive
14 | O=C(NC1CCN(Cc2cccc(C(F)(F)F)c2)CC1)c1ccc(-c2cccc(Cl)c2)s1 | 33% (inactive) | 26% (inactive) | -1% (inactive) | 89% (active) | inactive | inactive | inactive | inactive
15 | O=C(/C=C/c1ccc(F)c(Br)c1)NCCCCCN1CCC(c2c[nH]c3ccccc23)CC1 | 10% (inactive) | 39% (inactive) | -7% (inactive) | 92% (active) | inactive | inactive | inactive | inactive
16 | O=C(NCCNc1ccnc(NCc2ccc(F)cc2)n1)c1cc2ccccc2s1 | 17% (inactive) | 6% (inactive) | -5% (inactive) | 99% (active) | inactive | inactive | inactive | inactive
17 | COc1cc(-n2c(CN3CCCC3)nc3cc(-c4ccc(Cl)cc4)sc3c2=O)ccc1OCCN1CCCC1 | 90% (active) | 66% (active) | -5% (inactive) | 94% (active) | inactive | inactive | inactive | inactive
18 | C[C@H](Nc1nc(C(Oc2ccccc2)c2ccccc2)nc2[nH]ncc12)c1ccccc1 (stereo not given in full) | 56% (active) | 15% (inactive) | -5% (inactive) | 100% (active) | inactive | inactive | inactive | inactive
19 | Cc1nc(-c2nc(N3CCC(O)CC3)ncc2-c2ccsc2)sc1C | 35% (inactive) | 6% (inactive) | -2% (inactive) | 83% (active) | inactive | inactive | inactive | inactive
20 | O=C(Nc1ccc(OC2CCN(Cc3ccc(F)cc3)CC2)c(Cl)c1)c1ccsc1 | 90% (active) | 5% (inactive) | 7% (inactive) | 94% (active) | inactive | inactive | inactive | inactive

Row | SMILES | growth inhibition [1] | inhibition [2] | inhibition [3] | growth inhibition [4] | outcome [5] | outcome [6] | outcome [7] | outcome [8]
21 | COc1ccc(OC)c(NC(=O)CSc2nc(-c3ccccc3Cl)ns2)c1 | 32% (inactive) | -8% (inactive) | -1% (inactive) | 95% (active) | inactive | inactive | inactive | inactive
22 | COc1cc2cc(-c3nc4ccccc4[nH]3)c(N)nc2cc1OC | 100% (active) | 91% (active) | 1% (inactive) | 100% (active) | inactive | inactive | inactive | inactive
23 | CCCCN(C)CC#Cc1ccc2[nH]c(C)c(Cl)c(=O)c2c1 | 97% (active) | -2% (inactive) | -6% (inactive) | 98% (active) | inactive | inactive | inactive | inactive
24 | N#Cc1cccc(NC(=O)Nc2cccc(-c3cccc(-c4nc5ccccc5[nH]4)c3)c2)c1 | 96% (active) | 46% (inactive) | 3% (inactive) | 100% (active) | inactive | inactive | inactive | inactive
25 | O=C(CCc1cnc[nH]1)Nc1ccc(-c2cccc(-c3nc4ccccc4[nH]3)c2)cc1 | 42% (inactive) | 12% (inactive) | 4% (inactive) | 101% (active) | inactive | inactive | inactive | inactive
26 | COc1ccc(F)cc1-c1ccccc1CNC(=O)c1cnn(-c2ccc([N+](=O)[O-])cc2)c1C(F)(F)F | 75% (active) | -3% (inactive) | -4% (inactive) | 89% (active) | inactive | inactive | inactive | inactive
27 | CC(Oc1c(C2CCN(CCCCNC(=O)c3ccc(-c4ccc(C#N)cc4)cc3)CC2)ccc2c1CCCC2)C(N)=O (stereo not given) | 83% (active) | 41% (inactive) | -3% (inactive) | 100% (active) | inactive | inactive | inactive | inactive
28 | COc1cc2nc(N3CCC(CNC(=O)c4cc5ccccc5s4)CC3)nc(N)c2cc1OC | 101% (active) | 8% (inactive) | 2% (inactive) | 101% (active) | inactive | inactive | inactive | inactive
29 | CC(C)c1cc(N)c2cc(NC(=O)COCC(=O)Nc3ccc4nc(C(C)C)cc(N)c4c3)ccc2n1 | 95% (active) | -8% (inactive) | 0% (inactive) | 95% (active) | inactive | inactive | inactive | inactive
30 | N#CCCN1CCN(Cc2cccc(-c3ccc(-c4nc5ccc(F)cc5[nH]4)cc3)c2)CC1 | 35% (inactive) | 18% (inactive) | -2% (inactive) | 100% (active) | inactive | inactive | inactive | inactive
31 | Cc1ccc(N2C(N)=NC(N)=NC2(C)C)cc1 | 20% (inactive) | 43% (inactive) | 0% (inactive) | 96% (active) | inactive | inactive | inactive | inactive
32 | CCOc1cc(C2C(C(=O)OC(C)C)=C(C)NC3=C2C(=O)CC(c2ccc(Cl)cc2)C3)ccc1OC(C)=O (stereo not given) | 20% (inactive) | 16% (inactive) | -3% (inactive) | 90% (active) | inactive | inactive | inactive | inactive
33 | CC(C)c1ccc(NC(=O)Nc2ccc(Cn3ncc(N4CCCNCC4)c(Cl)c3=O)cc2)cc1 | 27% (inactive) | 11% (inactive) | 2% (inactive) | 85% (active) | inactive | inactive | inactive | inactive
34 | O=C(/C=C/c1ccc(Cl)c(Cl)c1)NCCCCCN1CCN(C(=O)Nc2ccc(Cl)c(C(F)(F)F)c2)CC1 | -3% (inactive) | 22% (inactive) | 3% (inactive) | 100% (active) | inactive | inactive | inactive | inactive
35 | CCN(C)c1cc(C(=O)N[C@@H](Cc2ccccc2)[C@H](O)CNC(C)(C)c2cccc(OC)c2)cc(N2CCCC2=O)c1 | 81% (active) | -1% (inactive) | 1% (inactive) | 100% (active) | inactive | inactive | inactive | inactive
36 | COc1ccc(-c2nc(NC(=O)Cc3ccc(OC)c(OC)c3)sc2C)cc1 | 22% (inactive) | 33% (inactive) | -2% (inactive) | 93% (active) | inactive | inactive | inactive | inactive
37 | CCCN1CCN(CCCCNc2c3ccccc3nc3ccccc23)CC1 | 0% (inactive) | 34% (inactive) | -8% (inactive) | 100% (active) | inactive | inactive | inactive | inactive
38 | Cc1cc2nc(-c3ccc(C(=O)NCCCc4ccccc4)cc3)[nH]c2cc1C | 5% (inactive) | 7% (inactive) | -2% (inactive) | 91% (active) | inactive | inactive | inactive | inactive
39 | CN(C)C(=NCCCCCCN=C(NC(N)=NCc1ccc(Cl)c(Cl)c1)N(C)C)NC(N)=NCc1ccc(Cl)c(Cl)c1 | 99% (active) | 20% (inactive) | -9% (inactive) | 93% (active) | inactive | inactive | inactive | inactive
40 | COc1ccc2nccc(N3CCC(SCCNCc4ccc5c(n4)NC(=O)CS5)C3)c2n1 (stereo not given) | 100% (active) | 34% (inactive) | 2% (inactive) | 95% (active) | inactive | inactive | inactive | inactive
